Activity calls are given as the source filed them. The calls were made as follows: active = hit-call score of the fitted dose curve at least 0.9, where 1 is the maximum; inactive = score below 0.9.

Broadly, the AC50 is the concentration giving half of the maximal activity seen.

Holding throughout (conditions): mRNA level, 48 h; actives raise or lower the signal
Read-out in experiment [1]: Cyclin D2 (CCND2), CCND2 (gene 894)
The experiment is described as follows: LTEA_HepaRG_CCND2: Life Technologies and Expression Analysis (LTEA) Assay for Cyclin D2 (CCND2) using HepaRG (AID 2283449).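 Also: CCND2 transcript measured by TaqMan qRT-PCR and normalised to three housekeeping genes.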 In outline: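 HepaRG, 48 h dosing, 8-pt half-log curve from 100 uM, 0.5% DMSO; duplicate wells. Readout: CCND2 transcript by microfluidic qRT-PCR, housekeeping-normalised; bidirectional fit vs DMSO baseline.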

Read-out in experiment [2]: Cyclin Dependent Kinase Inhibitor 1A (CDKN1A), CDKN1A (gene 1026)
In words: LTEA_HepaRG_CDKN1A: Life Technologies and Expression Analysis (LTEA) Assay for Cyclin Dependent Kinase Inhibitor 1A (CDKN1A) using HepaRG (AID 2283450). Summed up:
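Read-out is CDKN1A mRNA by TaqMan qRT-PCR, normalized to three housekeeping genes and fitted in both directions against the DMSO baseline. Human HepaRG cells were treated 48 h with test chemicals up to 100 uM in half-log steps, 0.5% DMSO.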

Read-out in experiment [3]: Cyclin D1 (CCND1), CCND1 (gene 595)
The experiment is described as follows: LTEA_HepaRG_CCND1: Life Technologies and Expression Analysis (LTEA) Assay for Cyclin D1 (CCND1) using HepaRG (AID 2283451).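 As to AC50: differentiated human HepaRG liver cells in serum-free induction medium; TaqMan qRT-PCR transcript level normalised to ACTB GAPDH and POLR2A housekeeping genes.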 Summed up: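 HepaRG plated 48 h, medium switched to serum-free induction medium, chemicals added in duplicate (top 100 uM, half-log steps, 0.5% DMSO) for 48 h, cells lysed, RNA measured by TaqMan qRT-PCR.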

Read-out in experiment [4]: catalase (CAT), CAT (gene 847)
The experiment is described as follows: LTEA_HepaRG_CAT: Life Technologies and Expression Analysis (LTEA) Assay for catalase (CAT) using HepaRG (AID 2283452). In outline: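 HepaRG cells in serum-free induction medium, 0.5% DMSO vehicle, exposed 48 h in duplicate over 8 half-log concentrations from 100 uM. CAT mRNA measured by qRT-PCR, normalized to ACTB, GAPDH, POLR2A; bidirectional fit versus DMSO.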

Read-out in experiment [5]: flavin-containing dimethylaniline monooxygenases 3 (FMO3), FMO3 (gene 2328)
The experiment is described as follows: LTEA_HepaRG_FMO3: Life Technologies and Expression Analysis (LTEA) Assay for flavin-containing dimethylaniline monooxygenases 3 (FMO3) using HepaRG (AID 2283453).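 As to AC50: differentiated human HepaRG liver cells in serum-free induction medium.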 In outline: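 Eight-point concentration-response in serum-free HepaRG cultures (top 100 uM, 0.5% DMSO, 48 h). Read-out: FMO3 mRNA level normalized to three endogenous control genes, fitted bidirectionally versus vehicle.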

Read-out in experiment [6]: Cytochrome P450 (CYP1A1), CYP1A1 (gene 1543)
The experiment is described as follows: LTEA_HepaRG_CYP1A1: Life Technologies and Expression Analysis (LTEA) Assay for Cytochrome P450 (CYP1A1) using HepaRG (AID 2283454). Summed up:
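HepaRG, 48 h post-plating switched to serum-free induction medium; 8-pt conc-response (top 100 uM, half-log, 0.5% DMSO), duplicates, 48 h. Lysis in RLT, TaqMan qRT-PCR for CYP1A1; gain or loss vs DMSO.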

Read-out in experiment [7]: CFLAR gene, CFLAR (gene 8837)
The experiment is described as follows: LTEA_HepaRG_CFLAR: Life Technologies and Expression Analysis (LTEA) Assay for CFLAR gene using HepaRG (AID 2283455). Summed up:
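qRT-PCR read-out (Fluidigm/TaqMan) of CFLAR mRNA, normalized to three housekeeping genes, in differentiated human HepaRG cells after 48 h chemical exposure; 8-point half-log series from 100 uM in 0.5% DMSO; bidirectional curve fitting versus DMSO.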

Read-out in experiment [8]: Forkhead box O1 (FOXO1), FOXO1 (gene 2308)
In words: LTEA_HepaRG_FOXO1: Life Technologies and Expression Analysis (LTEA) Assay for Forkhead box O1 (FOXO1) using HepaRG (AID 2283456). Summed up: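 HepaRG, 48 h exposure, 8-pt half-log series from 100 uM in 0.5% DMSO, duplicates; Fluidigm qRT-PCR mRNA, housekeeping-normalised; bidirectional fit vs DMSO baseline.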

Read-out in experiment [9]: growth arrest and DNA damage 45 (GADD45A), GADD45A (gene 1647)
The experiment is described as follows: LTEA_HepaRG_GADD45A: Life Technologies and Expression Analysis (LTEA) Assay for growth arrest and DNA damage 45 (GADD45A) using HepaRG (AID 2283458). In outline:
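HepaRG, 48 h exposure, 8 conc. (top 100 uM, half-log steps), 0.5% DMSO vehicle, duplicates. Read-out: qRT-PCR mRNA level, housekeeping-normalized (ACTB/GAPDH/POLR2A). Curves fit bidirectionally vs DMSO baseline.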

Read-out in experiment [10]: Forkhead box O3 (FOXO3), FOXO3 (gene 2309)
The experiment is described as follows: LTEA_HepaRG_FOXO3: Life Technologies and Expression Analysis (LTEA) Assay for Forkhead box O3 (FOXO3) using HepaRG (AID 2283459). Summed up: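 qRT-PCR readout of FOXO3 transcript, normalized to three housekeeping genes (ACTB, GAPDH, POLR2A); gain or loss fitted against 0.5% DMSO vehicle. HepaRG cells, 48 h chemical exposure, 8-point half-log series, top 100 uM.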

Read-out in experiment [11]: ABC Transporter (ABCB1), ABCB1 (gene 5243)
In words: LTEA_HepaRG_ABCB1: Life Technologies and Expression Analysis (LTEA) Assay for ABC Transporter (ABCB1) using HepaRG (AID 2283460). Summed up:
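HepaRG, 48 h exposure, 8-pt half-log series from 100 uM, 0.5% DMSO vehicle, duplicates. Readout: ABCB1 transcript by Fluidigm TaqMan qRT-PCR, housekeeping-normalized; bidirectional curve fit vs DMSO baseline.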

Read-out in experiment [12]: growth arrest and DNA damage 45 (GADD45B), GADD45B (gene 4616)
The experiment is described as follows: LTEA_HepaRG_GADD45B: Life Technologies and Expression Analysis (LTEA) Assay for growth arrest and DNA damage 45 (GADD45B) using HepaRG (AID 2283461). Summed up:
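HepaRG, ~100,000 cells/well, 48 h plating; serum-free induction medium; cpd 100 uM top, half-log x8, 0.5% DMSO, duplicate, 48 h; lysis in RLT, RNA isolation, qRT-PCR; norm ACTB/GAPDH/POLR2A; bidirectional fit vs DMSO.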

Read-out in experiment [13]: ABC Transporter (ABCC3), ABCC3 (gene 8714)
The experiment is described as follows: LTEA_HepaRG_ABCC3: Life Technologies and Expression Analysis (LTEA) Assay for ABC Transporter (ABCC3) using HepaRG (AID 2283462). Summed up:
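Human HepaRG, 48 h dosing, 8-pt half-log series from 100 uM, 0.5% DMSO vehicle, duplicates. ABCC3 mRNA by TaqMan qRT-PCR, housekeeping-normalized; bidirectional curve fit vs DMSO.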

Read-out in experiment [14]: ABC Transporter (ABCB11), ABCB11 (gene 8647)
The experiment is described as follows: LTEA_HepaRG_ABCB11: Life Technologies and Expression Analysis (LTEA) Assay for ABC Transporter (ABCB11) using HepaRG (AID 2283463). In outline:
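HepaRG, 48 h exposure, 8-pt half-log CRC top 100 uM, 0.5% DMSO vehicle, duplicates. Readout: TaqMan qRT-PCR of ABCB11 mRNA, housekeeping-normalized (ACTB/GAPDH/POLR2A). Bidirectional fit vs DMSO baseline.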

Read-out in experiment [15]: ABC Transporter (ABCC2), ABCC2 (gene 1244)
The experiment is described as follows: LTEA_HepaRG_ABCC2: Life Technologies and Expression Analysis (LTEA) Assay for ABC Transporter (ABCC2) using HepaRG (AID 2283464). In outline: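 HepaRG, 48 h post-plating; serum-free induction medium; cpd 8-pt, 100 uM top, half-log, 0.5% DMSO, duplicate, 48 h. Readout: ABCC2 mRNA by qRT-PCR, norm. ACTB/GAPDH/POLR2A. Bidirectional fit vs DMSO baseline.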

Read-out in experiment [16]: Broad substrate specificity ATP-binding cassette transporter ABCG2 (Homo sapiens) (UniProt Q9UNQ0)
In words: LTEA_HepaRG_ABCG2: Life Technologies and Expression Analysis (LTEA) Assay for ABC Transporter (ABCG2) using HepaRG (AID 2283465). In outline:
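HepaRG, 48 h exposure, 8-pt half-log series from 100 uM, 0.5% DMSO vehicle, duplicates. Readout: ABCG2 transcript by qRT-PCR (Fluidigm array), housekeeping-normalized; bidirectional curve fit relative to DMSO baseline.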

Read-out in experiment [17]: ATP-citrate lyase (ACLY), ACLY (gene 47)
In words: LTEA_HepaRG_ACLY: Life Technologies and Expression Analysis (LTEA) Assay for ATP-citrate lyase (ACLY) using HepaRG (AID 2283466). In outline: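 qRT-PCR readout of ACLY transcript after 48 h chemical treatment of HepaRG cells; expression normalized to three housekeeping genes. Eight-point half-log series, highest 100 uM, 0.5% DMSO vehicle. Gain or loss fitted against DMSO baseline.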

Read-out in experiment [18]: Peroxisomal acyl-coenzyme A oxidase 1 (ACOX1) gene, ACOX1 (gene 51)
In words: LTEA_HepaRG_ACOX1: Life Technologies and Expression Analysis (LTEA) Assay for Peroxisomal acyl-coenzyme A oxidase 1 (ACOX1) gene using HepaRG (AID 2283467). In outline:
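HepaRG, 48 h chemical exposure, 8-pt half-log series from 100 uM top, 0.5% DMSO vehicle, duplicates. Readout: ACOX1 mRNA by Fluidigm qRT-PCR, housekeeping-normalized; bidirectional fit vs DMSO baseline.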

Read-out in experiment [19]: Alkaline Phosphatase, Placental (ALPP) gene, ALPP (gene 250)
The experiment is described as follows: LTEA_HepaRG_ALPP: Life Technologies and Expression Analysis (LTEA) Assay for Alkaline Phosphatase, Placental (ALPP) gene using HepaRG (AID 2283468).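 As to AC50: differentiated human HepaRG liver cells in serum-free induction medium.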 In outline:
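HepaRG, 48 h plating then 48 h dosing, serum-free induction medium, 0.5% DMSO. 8 conc, half-log, max 100 uM, duplicates. Endpoint: ALPP transcript by qRT-PCR, housekeeping-normalized; gain or loss fitted vs DMSO.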

Broad substrate specificity ATP-binding cassette transporter ABCG2 (Homo sapiens), sequence (Q9UNQ0 whole entry, looked up): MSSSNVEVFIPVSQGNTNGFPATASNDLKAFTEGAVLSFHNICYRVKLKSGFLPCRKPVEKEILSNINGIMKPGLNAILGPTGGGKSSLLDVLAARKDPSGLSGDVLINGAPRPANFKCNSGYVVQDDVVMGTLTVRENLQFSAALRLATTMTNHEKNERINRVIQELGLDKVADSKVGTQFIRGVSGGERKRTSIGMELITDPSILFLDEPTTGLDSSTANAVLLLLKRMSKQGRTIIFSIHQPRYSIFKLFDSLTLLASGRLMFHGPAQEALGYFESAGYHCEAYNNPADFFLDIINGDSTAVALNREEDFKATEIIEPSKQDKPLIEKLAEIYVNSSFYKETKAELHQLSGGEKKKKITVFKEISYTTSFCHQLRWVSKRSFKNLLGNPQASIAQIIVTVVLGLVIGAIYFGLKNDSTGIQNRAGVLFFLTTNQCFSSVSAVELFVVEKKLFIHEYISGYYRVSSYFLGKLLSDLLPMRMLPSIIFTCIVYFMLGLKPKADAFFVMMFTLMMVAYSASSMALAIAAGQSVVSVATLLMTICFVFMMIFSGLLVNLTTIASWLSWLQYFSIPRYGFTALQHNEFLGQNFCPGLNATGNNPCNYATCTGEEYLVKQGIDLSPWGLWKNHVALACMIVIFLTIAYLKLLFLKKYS

For `C[C@]12CC[C@@H]3c4ccc(O)cc4C[C@@H](CCCCCCCCCS(=O)CCCC(F)(F)C(F)(F)F)[C@H]3[C@@H]1CC[C@@H]2O` (some centres undefined), the AC50 in [1] is 0.05 µM (active); in [3], 0.0338 µM (active); in experiment [4] it was 15.6 µM (active); in experiment [5] it was 44.4 µM (active); in [8], 0.0681 µM (active); in experiment [9] it was 0.105 µM (active). In addition, the AC50 was 27.8 µM (active) in [11]; 30.9 µM (active) in experiment [13]; 10.5 µM (active) in experiment [14]; 22.4 µM (active) in experiment [15]; 21.1 µM (active) in experiment [18]. Also, the molecule was classed as inactive in experiment [2], in experiment [6], in experiment [7], in [10], in [12] and in experiment [16]. In addition, the molecule was classed as inactive in [17] and in experiment [19].
For the molecule `N#CSCSc1nc2ccccc2s1`, the molecule was called inactive in experiment [1], in experiment [2], in experiment [3], in experiment [4], in experiment [5] and in experiment [7]. For the same molecule, the molecule was called inactive in experiment [8], in experiment [9], in experiment [10], in experiment [11], in experiment [12] and in experiment [13]. In addition, the call in experiment [15], in experiment [16] and in experiment [17] was inactive. The AC50 is 49.4 µM (active) in experiment [6], 63.3 µM (active) in experiment [14] and 40.3 µM (active) in experiment [19].
For `COC(=O)CSc1cc(N=c2sc(=O)n3n2CCCC3)c(F)cc1Cl`, the molecule was called inactive in [1], in experiment [2], in [3], in [4], in experiment [5] and in experiment [7]. The call in experiment [8], in [9], in experiment [10], in experiment [12], in [13] and in experiment [14] was inactive. The result in experiment [16], in [17] and in experiment [19] was inactive. Moreover, the values for the AC50 in experiment [6], in [11] and in experiment [15] were 64.9 µM (active), 25.6 µM (active) and 50 µM (active), respectively.
With `CCN(CC)C(=O)c1cccc(C)c1`, the molecule was called inactive in experiment [1], in [2], in experiment [3], in [4], in experiment [5] and in experiment [7]. In addition, the molecule was classed as inactive in [8], in [9], in experiment [10], in [11], in experiment [12] and in [13]. The call in experiment [14], in [16], in experiment [17], in experiment [18] and in [19] was inactive. In addition, the results for the AC50 in experiment [6] and in experiment [15] were 50 µM (active) and 21.5 µM (active), respectively.
